Results as given in PubChem BioAssay.
Calls of active or inactive are those of the source.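 Rule for the calls: active = growth inhibition above 50% at the single 2 µM test dose, taken to imply half-maximal potency below 2 µM; inactive = the rest.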

assay: antimalarial activity against Dd2 strain (AID 2302);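 note: 0% = DMSO untreated growth and 100% = chloroquine plus artemisinin killed control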; conditions: P. falciparum Dd2 in RBCs, LDH growth readout, 72 h; at 2 µM; active compounds read high

Growth inhibition, active:
COc1ccc(C(=O)NC2CCN(c3ccnc4cc(Cl)ccc34)C2)cc1 (stereo not given) 100%, CC(C)(C)NCc1cc(Nc2ccnc3cc(Cl)ccc23)ccc1F 100%, O=C(NC1CCC(CCN2Cc3ccc(Br)cc3C2)CC1)c1cccc(-c2cccnc2)c1 (stereo not given) 73%, N#Cc1ccc(N(CCNS(=O)(=O)c2cc(Br)c(Cl)s2)Cc2ccccc2C(F)(F)F)cc1C(F)(F)F 57%, NC(=O)c1cccc(CNCc2ccc(-c3cccc(-c4nc5ccccc5[nH]4)c3)cc2)c1 94%, C[C@@H]1CN(c2ncc(-c3ccc(CNC4Cc5ccccc5C4)cc3)cn2)C[C@H](C)N1 78%, Oc1ccc(-c2ccccc2)cc1CN1CCCCCC1 85%, O=C(Nc1ccncc1)c1cc(C(=O)Nc2ccncc2)cc([N+](=O)[O-])c1 50%, CC(C)(C)C(Cn1ccnc1)NCc1cn[nH]c1-c1ccc(-c2ccccc2)cc1 (stereo not given) 69%, COc1cc(CNC[C@@H](O)[C@H](Cc2ccccc2)NC(=O)c2cc(C3CCCC3)cc(N3CCCS3(=O)=O)c2)cc(OC)c1 94%, CCCc1cn2c3c(cc(C(=O)N[C@@H](Cc4ccccc4)[C@H](O)CNC4CCOCC4)cc13)N(C)S(=O)(=O)CC2 98%, CC(C)COc1ccc(Cl)cc1Cc1ccc(-c2nc3ccc(C(F)(F)F)cc3[nH]2)o1 51%, Cc1noc(C)c1-c1ccc2c(Nc3ccccc3C(C)(C)C)c(C(=O)NCc3ccc(C(F)(F)F)cc3)cnc2c1 50%, CN(C)C(=O)O[C@@H]1CN[C@H](C#Cc2cc3ncnc(Nc4ccc5c(cnn5Cc5cccc(F)c5)c4)c3s2)C1 68%, CCOC(=O)c1cc(C(=O)NCCCCN2CCC(c3ccc(CC)cc3OCC)CC2)ccc1-c1ccc(C(F)(F)F)cc1 71%, CC(Cc1ccc(NC(=O)COc2ccc(CC(C)NCCc3cccc(Cl)c3)cc2)cc1)NCCc1cccc(Cl)c1 (stereo not given) 98%, O=C(Nc1ccc(-c2ccc(-c3nc4ccccc4[nH]3)s2)cc1)c1ccncc1 95%, Oc1ccc(Nc2nc(NCc3ccccc3)c3ccccc3n2)cc1 100%, COc1cc(F)c2ncc(Cl)c(CCN3CCC(NCc4ccc5c(c4)NC(=O)CO5)CC3)c2c1 79%, FC(F)(F)c1ccc2nc(-c3cccc(-c4cccc(CNCC5CCCO5)c4)c3)[nH]c2c1 (stereo not given) 96%, OCCN1CCN(Cc2ccc(-c3cccc(-c4nc5ccc(C(F)(F)F)cc5[nH]4)c3)cc2)CC1 83%, CC(CCc1ccccc1)NCC(O)c1cccc([N+](=O)[O-])c1 (stereo not given) 98%, CC(CN(C)C)C(=O)Nc1cccc(-c2cccc(-c3nc4ccc(F)cc4[nH]3)c2)c1 (stereo not given) 94%, COc1ccc(Nc2nccc(N3CCC(NC(=O)C(C)c4ccc(Cl)cc4)CC3)n2)cc1 (stereo not given) 52%, c1ccc(Oc2ccc(Nc3ccnc4cc(-c5cccc(CN6CCOCC6)c5)ccc34)cc2)cc1 100%

Growth inhibition, inactive:
CC(C)Nc1nc(NCCc2cnc[nH]2)nc(NCc2ccc(Cl)c(Cl)c2)n1 -1%, COCCCNc1sc(S(=O)(=O)c2ccccc2)nc1S(=O)(=O)c1ccc(C)cc1 44%, O=C(/C=C/c1ccc(Cl)cc1)NCCCCCN1CCC(C(=O)Nc2ccc(Cl)cc2)CC1 -1%, O=C(NCCCNc1nc2ccccc2[nH]1)c1cccc(OC(F)(F)F)c1 27%, Cc1cccc(Cn2c(C(N)=O)nn(-c3ccc([N+](=O)[O-])cc3C#N)c2=S)c1 48%, Cc1ccccc1Nc1nc(Nc2ccccc2)c2ccccc2n1 21%, COc1ccc(CNC(=O)NC2CCN(c3ccnc(Nc4ccc(F)cc4)n3)CC2)cc1 4%, O=C(/C=C/c1c[nH]c2ccccc12)NCCCCCN1CCC(c2c[nH]c3ccccc23)CC1 0%, Cc1cc(Nc2ccnc(-c3ccc(Cl)cc3)n2)ccn1 23%, Cc1ccc(Nc2nc(N)c3ccccc3n2)cc1 12%, O=C(N[C@H]1CCN(Cc2ccc(OCCN3CCCC3)c(Cl)c2)C1)c1ccc(Cl)c(Cl)c1 46%, Cc1nc2nc(N)nc(N)c2c(C)c1Cc1cccc(C(N)=O)c1 -1%, COc1ccc(-c2ccc(NC(=O)c3ccc(Cl)cc3)cc2)cc1CN1CCNCC1 24%, Clc1cnc2ccc3c(c2c1CCN1CCC(NCc2cc4c(cn2)OCCO4)CC1)OCCO3 18%, CC(=O)Nc1cccc(C(=O)Nc2cccc(-c3ccc(-c4nc5ccc(F)cc5[nH]4)s3)c2)c1 30%
